Assay results reported in the supplement of paper PMC9942566.
± gives the standard deviation of the averaged measurements.

test system: Serratia marcescens K904 PosmB-luxCDABE reporter (pMQ747); experiment: PosmB-lux reporter fold induction (RLU/OD600 relative to no-compound control), highest over Biolog concentrations; higher = stronger reporter activation; settings: ΔrcsB mutant CMS5177; 4 h
Description: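 Serratia marcescens K904 (wild type) or its isogenic ΔrcsB mutant, carrying the Rcs-dependent PosmB-luxCDABE reporter plasmid pMQ747, was grown in LB at OD600 0.1 in Biolog Phenotype MicroArray plates PM11-20 for 4 h at 30-32°C. Each compound is present at 3-4 proprietary concentrations (not stated); per the Fig. S1 legend the value given is the highest fold over those wells. Three independent trials.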

SMILES | PosmB-lux reporter fold induction
[Cl-].[Cs+] [Cesium chloride] (Biolog plate: PM13, well positions: F1-4) | 1.64 ± 0.47
CSc1ccc2c(c1)N(CCC1CCCCN1C)c1ccccc1S2 (stereo not given) [thioridazine] (Biolog plate: PM20, well positions: C1-4) | 1.11 ± 0.088
COc1ccc(CO)cc1OC [3,4-Dimethoxy-benzyl alcohol] (Biolog plate: PM15, well positions: F1-4) | 1.65 ± 0.64
CC(C)NCC(O)COc1cccc2ccccc12 (racemic) [D,L-propranolol] (Biolog plate: PM20, well positions: B5-8) | 1.24 ± 0.19
CCN1CCN(C(=O)N[C@@H](C(=O)N[C@@H]2C(=O)N3[C@@H]2SC(C)(C)[C@@H]3C(=O)O)c2ccccc2)C(=O)C1=O [Piperacillin] (Biolog plate: PM14, well positions: F5-8) | 1.2 ± 0.13
CO[C@@H]1[C@@H](O[C@@H]2O[C@H](C)[C@@H](O[C@H]3C[C@@](C)(O)[C@@H](OC(=O)CC(C)C)[C@H](C)O3)[C@H](N(C)C)[C@H]2O)[C@@H](CC=O)C[C@@H](C)[C@@H](O)/C=C/C=C/C[C@@H](C)OC(=O)C[C@H]1OC(C)=O [josamycin] (Biolog plate: PM19, well positions: A2-4) | 9.66 ± 6.6
CC1(C)S[C@@H]2[C@H](NC(=O)[C@H](N)c3ccc(O)cc3)C(=O)N2[C@H]1C(=O)O [Amoxicillin] (Biolog plate: PM11, well positions: B1-4) | 0.968 ± 0.11
Nc1c2ccccc2nc2ccccc12 [9-Aminoacridine] (Biolog plate: PM14, well positions: B1-4) | 1.19 ± 0.19
CN(C)CCCN1c2ccccc2Sc2ccc(Cl)cc21 [chlorpromazine] (Biolog plate: PM17, well positions: D9-12) | 1.63 ± 0.49
O=P(O)(O)OP(=O)(O)O [sodium pyrophosphate decahydrate] (Biolog plate: PM18, well positions: A5-8) | 0.615 ± 0.16
NC(=O)NO [Hydroxyurea] (Biolog plate: PM15, well positions: H5-8) | 13.9 ± 5.4
O=C1C=C(O)C(=O)c2ccccc21 [lawsone] (Biolog plate: PM19, well positions: E9-12) | 1.14 ± 0.35
C[C@@H]1O[C@@H]1P(=O)(O)O [Phosphomycin] (Biolog plate: PM16, well positions: A5-8) | 1.57 ± 0.24
CN(C)c1ccc(C(=C2C=CC(=[N+](C)C)C=C2)c2ccc(N(C)C)cc2)cc1 [crystal violet] (Biolog plate: PM20, well positions: E1-4) | 1.24 ± 0.17
NC[C@@H]1O[C@H](O[C@H]2[C@@H](O)[C@H](O[C@@H]3[C@@H](O)[C@H](N)C[C@H](N)[C@H]3O[C@H]3O[C@H](CO)[C@@H](O)[C@H](O)[C@H]3N)O[C@@H]2CO)[C@H](N)[C@@H](O)[C@@H]1O [Paromomycin] (Biolog plate: PM12, well positions: C1-4) | 1.42 ± 0.79
NC(CO)C(=O)NO (racemic) [D,L-Serine hydroxamate] (Biolog plate: PM12, well positions: C9-12) | 1.74 ± 1.6
CNC(C)C1CCC(N)C(OC2C(N)CC(N)C(OC3OCC(C)(O)C(NC)C3O)C2O)O1 (stereo not given) [Gentamicin] (Biolog plate: PM11, well positions: G5-8) | 1.47 ± 0.41
NCC[C@H](O)C(=O)N[C@@H]1C[C@H](N)[C@@H](O[C@H]2O[C@H](CN)[C@@H](O)[C@H](O)[C@H]2O)[C@H](O)[C@H]1O[C@H]1O[C@H](CO)[C@@H](O)[C@H](N)[C@H]1O [Amikacin] (Biolog plate: PM11, well positions: A2-4) | 1 ± 0.088
CCn1cc(C(=O)O)c(=O)c2ccc(C)nc21 [Nalidixic Acid] (Biolog plate: PM11, well positions: E9-12) | 8.63 ± 3.1
Cc1onc(-c2ccccc2)c1C(=O)N[C@@H]1C(=O)N2[C@@H]1SC(C)(C)[C@@H]2C(=O)O [Oxacillin] (Biolog plate: PM12, well positions: B1-4) | 1.31 ± 0.52

SMILES | PosmB-lux reporter fold induction
CC(C)(C)CC(C)(C)c1ccc(OCCOCC[N+](C)(C)Cc2ccccc2)cc1 [Benzethonium chloride] (Biolog plate: PM12, well positions: E9-12) | 1.69 ± 0.07
O=C(O)CN(CCOCCOCCN(CC(=O)O)CC(=O)O)CC(=O)O (Biolog plate: PM14, well positions: H1-4) | 1.53 ± 0.51
CN[C@H](CC(C)C)C(=O)N[C@H]1C(=O)N[C@@H](CC(N)=O)C(=O)N[C@H]2C(=O)N[C@H]3C(=O)N[C@H](C(=O)N[C@H](C(=O)O)c4cc(O)cc(O)c4-c4cc3ccc4O)[C@H](O)c3ccc(c(Cl)c3)Oc3cc2cc(c3O[C@@H]2O[C@H](CO)[C@@H](O)[C@H](O)[C@H]2O[C@H]2C[C@](C)(N)[C@H](O)[C@H](C)O2)Oc2ccc(cc2Cl)[C@H]1O [Vancomycin] (Biolog plate: PM12, well positions: C5-8) | 1.21 ± 0.36
O=c1ccc2ccc(O)cc2o1 [umbelliferone] (Biolog plate: PM19, well positions: C5-8) | 0.964 ± 0.57
O=C(N[C@H](CO)[C@H](O)c1ccc([N+](=O)[O-])cc1)C(Cl)Cl [Chloramphenicol] (Biolog plate: PM14, well positions: F1-4) | 1.87 ± 1.1
CO[C@@]1(NC(=O)CSCC#N)C(=O)N2C(C(=O)O)=C(CSc3nnnn3C)CS[C@@H]21 [Cefmetazole] (Biolog plate: PM15, well positions: A9-12) | 1.51 ± 0.23
CCN(CC)CCOC(=O)c1ccc(N)cc1 [Procaine] (Biolog plate: PM15, well positions: A2-4) | 1.04 ± 0.067
NC[C@H]1O[C@H](O[C@H]2[C@H](O)[C@@H](O[C@H]3O[C@H](CO)[C@@H](O)[C@H](N)[C@H]3O)[C@H](N)C[C@@H]2N)[C@H](N)C[C@@H]1O [Tobramycin] (Biolog plate: PM12, well positions: F1-4) | 1.52 ± 0.67
Cc1ccc2c(Cl)cc(Cl)c(O)c2n1 [5,7-Dichloro-8-hydroxy-quinaldine] (Biolog plate: PM15, well positions: B9-12) | 1.27 ± 0.13
[Cl][Mn][Cl] [Manganese chloride] (Biolog plate: PM13, well positions: G5-8) | 1.41 ± 0.043
CC(CN1c2ccccc2Sc2ccccc21)N(C)C (stereo not given) [Promethazine] (Biolog plate: PM14, well positions: H5-8) | 1.43 ± 0.21
CN[C@@H]1[C@@H](O)[C@@H](O[C@@H]2[C@@H](O)[C@H](O[C@H]3OC(CN)=CC[C@H]3N)[C@@H](N)C[C@H]2N)OC[C@]1(C)O [Sisomicin] (Biolog plate: PM12, well positions: D1-4) | 1.29 ± 0.5
N=C(NCCCCCCNC(=N)NC(=N)Nc1ccc(Cl)cc1)NC(=N)Nc1ccc(Cl)cc1 [chlorhexidine] (Biolog plate: PM19, well positions: C1-4) | 1.19 ± 0.57
N.N.N.N.N.N.[Cl-].[Cl-].[Cl-].[Co+3] [hexammine cobalt (III) chloride] (Biolog plate: PM19, well positions: H1-4) | 1.35 ± 0.2
NC(CO)C(=O)NNCc1ccc(O)c(O)c1O (stereo not given) [Benserazide] (Biolog plate: PM20, well positions: A9-12) | 0.916 ± 0.14
CC(=O)OCC1=C(C(=O)O)N2C(=O)[C@@H](NC(=O)Cc3cccs3)[C@H]2SC1 [Cephalothin] (Biolog plate: PM11, well positions: H1-4) | 1.37 ± 0.15
[Na+].[Na+].[O]=[W](=[O])([O-])[O-] [sodium tungstate] (Biolog plate: PM17, well positions: E9-12) | 0.99 ± 0.14
NCC(=O)NO [glycine hydroxamate] (Biolog plate: PM16, well positions: H1-4) | 2.02 ± 0.63
c1ccc(-c2nn(-c3ccccc3)[n+](-c3cccc4ccccc34)n2)cc1 [tetrazolium violet] (Biolog plate: PM20, well positions: B9-12) | 0.262 ± 0.11
CN1CCN(CCCN2c3ccccc3Sc3ccc(C(F)(F)F)cc32)CC1 [Trifluoperazine] (Biolog plate: PM13, well positions: G9-12) | 1.43 ± 0.36
